# Results taken from PubChem BioAssay AID720641 (ICCB-Longwood Screening Facility, Harvard Medical School, 2013).
# “And” between values parts separate entries of the source, which are not always exact repeats. Identical values can stand only once. Hit rate of the full screen: of about 170,000 compounds, about 900 (0.53%) were called active.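 Rule for the calls: active = relative growth at most 50% at the other temperature and 20+ points below 30 °C, or under 10% at both; inactive = the rest, inconclusive results apart.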 Many of the other results were omitted from the sample, so actives are more common in it than they were.
# Assay: S. aureus growth inhibition at 42 and 30 °C, primary screen, LtaS inhibitor project, RN4220, two temperatures (AID 720641)
# Details: OD600, 20 h, 42 °C, stronger effect = lower value
SMILES,relative growth,relative growth (measured here: growth at 30 °C)
CCOC(=O)N1CCC(N2Cc3cccc(C(=O)NC4CCN(Cc5ccccc5)CC4)c3C2=O)CC1,92.7% (inactive),86.6%
CO/N=C(/C(=O)N[C@@H]1C(=O)N2C(C(=O)O)=C(CSc3nc(=O)c(O)nn3C)CS[C@H]12)c1csc(N)n1,-0.87% (active),-0.54%
CC(=O)Oc1ccc2occ(C(=O)c3cc4ccccc4o3)c2c1,89.3% (inactive),86.2%
COc1ccc(C(C(=O)NC2CCCC2)N(C(=O)c2ccn[nH]2)c2ccc(F)cc2)cc1OC (stereo unspecified),113% (inactive),89%
CC(=O)Oc1cccc2c1OC(C)(C)C2,117% (inactive),99.9%
Cc1ccc2nc(CN3CCc4sccc4C3c3cccs3)cn2c1 (stereo unspecified),0.12% (active),-0.28%
COc1cc(NC(=O)c2cc3ccc4cccnc4c3[nH]2)cc(OC)c1OC,90.5% (inactive),89.8%
FC(F)(F)c1cc(-c2ccc(Br)cc2)n[nH]1,8.64% (active),4.24%
CC(C)CC(=O)n1c(=O)oc2ccccc21,96.6% (inactive),101%
O=C(Nc1ccncc1)c1cccc(COc2ccc3ccccc3c2)c1,1.11% (active),2.67%
CSCCC(=O)Nc1nc2ccccc2[nH]1,113% (inactive),87.5%
CC1(C)S[C@@H]2[C@H](N=CN3CCCCCC3)C(=O)N2[C@H]1C(=O)O,93.7% (inactive),82.3%
CCc1ccc(NC(=O)Nc2ccccc2)cc1,93.4% (inactive),96.9%
CC(=O)OCC(=O)CC12CC3CC(CC(C3)C1)C2,83.3% (inactive),93.7%
Cn1c(-c2ccc(C(=O)c3ccccc3)s2)nc2ccccc21,101% (inactive),95.7%
CCCCc1c(COC)nc(-c2ccc(Cl)cc2)[nH]c1=O,122% (inactive),53%
O=C(Nc1nnc(C2CC2)s1)c1cc(Cl)sc1Cl,77.4% (inactive),68.7%
Nc1ccc(C(=O)Nc2ccc(C(=O)O)cc2N)cc1,108% (inactive),98.5%
COCCNC(=O)c1cc(-c2cccc(Cl)c2)on1,92.5% (inactive),110%
COCCNc1ncnc2c1sc1nc(N3CCOCC3)c3c(c12)CCC3,111% (inactive),88.7%
CC(C)=CCOc1ccc2c3c(c(=O)oc2c1C)CCCC3,97.9% (inactive),97.1%
CSc1nsc(SCC(=O)N2CCCC2)n1,93.6% (inactive),82.6%

SMILES,relative growth,relative growth (measured here: growth at 30 °C)
CC(=O)Nc1ccc2nc3c(cc2c1)[nH]c1ccccc13,114% (inactive),93.5%
CN(C)[C@@H]1C(=O)C(C(N)=O)=C(O)[C@@]2(O)C(=O)C3=C(O)c4c(O)ccc(Cl)c4[C@@H](O)[C@H]3C[C@@H]12,-0.41% (active),-1%
CC(=O)Oc1ccc(OC(C)=O)c2c1C1C=CC2CC1,105% (inactive),99.4%
Oc1c(Cl)cc(Cl)cc1C1Nc2cc(C(F)(F)F)ccc2-n2cccc21 (stereo unspecified),5.2% (active),6.75%
CC1CC(C)CN(C(=O)C(C)n2sc3ccccc3c2=O)C1 (stereo unspecified),120% (inactive),95.8%
COc1ccccc1CN=C(C)c1ccccc1O,101% (inactive),99.1%
CC(Oc1ccccc1)C(=O)NC1CCCCC1 (stereo unspecified),110% (inactive),98.3%
COc1ccc(F)cc1C(O)CSCc1ccccc1 (stereo unspecified),124% (inactive),84.8%
c1ccc2c(c1)CC(Nc1ccc3cn[nH]c3c1)C2,1.74% (active),1.83%
CC(NCc1ccc(OC(F)F)cc1OC(F)F)c1ccc(-n2ccnc2)cc1 (stereo unspecified),101% (inactive),92.4%
O=C(Oc1ccc2oc(=O)sc2c1)c1ccccc1,92.5% (inactive),94%
CNC(=O)C1CCN(S(=O)(=O)c2c(C)noc2/C=C/c2cccc(C)c2)CC1,107% (inactive),81.4%
CSc1nc(C)cc(=O)[nH]1,139% (inactive),90.7%
CCOC(=O)C1=C(C)Nc2[nH]c(=O)[nH]c(=O)c2C1c1ccccc1 (stereo unspecified),94.1% (inactive),92.8%
c1ccc(NC2CCCCC2)cc1,104% (inactive),103%
CCn1nc(-c2cccs2)cc1C(=O)N(C)C,105% (inactive),86.8%
CCOC(=O)N1CCN(CC(=O)NCCc2ccc(Cl)cc2Cl)CC1,90.9% (inactive),81.3%
CCC(C)NC(=O)Cn1nc(-c2ccccc2)c2cc(Cl)ccc21 (stereo unspecified),105% (inactive),86.8%
CC(C)(C)C(=O)Nc1ccc(Br)cc1,109% (inactive),84.5%
O=C(Sc1cccs1)c1csc(C2COc3ccccc3O2)n1 (stereo unspecified),0.36% (active),-0.46%
CC(=O)N1CC(C(=O)Nc2cccc(-c3nnc4n3CCCCC4)c2)Oc2ccccc21 (stereo unspecified),78.4% (inactive),92.9%
CCOC(=O)c1c(C)csc1NC(=O)CC(=O)C(F)(F)F,2.75% (active),4.35%

SMILES,relative growth,relative growth (measured here: growth at 30 °C)
CN(C)c1ccc(Nc2nc3ccccc3nc2NS(=O)(=O)c2cccs2)cc1,105% (inactive),95.9%
Cc1cccn2c(=O)cc(CN3CCC(C(=O)N4CCOCC4)CC3)nc12,98.4% (inactive),88.3%
O=C(/C=C/c1ccccc1)OCC(=O)N1CCc2ccccc21,134% (inactive),88.3%
CC1=NN(c2ccccc2)C(=O)C1C=C1C(=O)N(C)C(=S)N(C)C1=O (stereo unspecified),109% (inactive),103%
CCOC(=O)CSc1ccccn1,94.9% (inactive),101%
CCOC(=O)c1oc2ccccc2c1N=Cc1c(O)n(CC)c(=S)n(CC)c1=O,99% (inactive),93.3%
O=C(Cn1cc(C(F)(F)F)cc(Cl)c1=O)Nc1ncccn1,94.1% (inactive),94.7%
COC(=O)/C(C#N)=C(\NCc1ccc(Cl)cc1Cl)SC,99.2% (inactive),99.3%
N#C/C(=C\c1ccc(-c2ccc(S(=O)(=O)N3CCOCC3)cc2)o1)S(=O)(=O)c1ccc(Br)cc1,87.4% (inactive),90.9%
CCOC(=O)CN1C(=O)S/C(=C\c2ccc(-c3ccc(Cl)cc3Cl)o2)C1=O,89.9% (inactive),87%
CC1CCCCN1S(=O)(=O)c1ccc(F)c(C(=O)Nc2ccccc2C(F)(F)F)c1 (stereo unspecified),98.5% (inactive),90%
O=C(O)C1CCC(CNS(=O)(=O)c2ccc(Br)cc2)CC1 (stereo unspecified),108% (inactive),96.5%
Nc1nc(/C(=C/CC(=O)O)C(=O)N[C@@H]2C(=O)N3C(C(=O)O)=CCS[C@H]23)cs1,-0.72% (active),-0.64%
Cc1ccc(Nc2c(-c3ccc(C)s3)nc3ccccn23)cc1,107% (inactive),89.8%
CC(NC(=O)Nc1ccccc1)c1ccccc1 (stereo unspecified),76.7% (inactive),91.3%
N#Cc1ccc(OCC(=O)N=Nc2[nH]c(N)c3ccccc23)cc1,104% (inactive),101%
CCSc1ncc(Cl)c(C(=O)Nc2cc(C)ccc2C)n1,108% (inactive),85.1%
Cc1cccc(C)c1Nc1c(-c2ccccc2O)nc2ncccn12,99.7% (inactive),86.4%
O=C(CN1C(=O)/C(=C/c2ccccc2)Sc2ccccc21)N1CCCC1,109% (inactive),98.3%
Cc1cc2oc(=O)cc(Cn3nnc(-c4ccc(F)cc4)n3)c2cc1C,84.4% (inactive),95.6%
C=CCn1c(C)nnc1SCCN1C(=O)c2ccccc2S1(=O)=O,91.3% (inactive),93.1%
c1ccc2cc3cnccc3cc2c1,3.61% (active),2.36%

SMILES,relative growth,relative growth (measured here: growth at 30 °C)
CN1CCN(c2nc(C34CC5CC(CC(C5)C3)C4)cs2)CC1,-0.89% (active),-0.63%
Cn1c(NC(=O)c2ccccc2)nc2ccccc21,9.06% (active),0.29%
CC(C)(C)C(=O)CN1C(=O)c2ccccc2C1=O,129% (inactive),89.2%
COc1cc(/C=C/C(=O)OCC(N)=O)ccc1OCC#N,46.3% (active),78.8%
CC(C)Oc1ccc(NC(=O)c2cc3ccccc3o2)cc1,87.3% (inactive),89.7%
COC(=O)CN1C(=O)CSc2ccc(S(=O)(=O)Nc3cc(C)ccc3C)cc21,112% (inactive),94%
COc1cccc(OCCCN2CCNCC2)c1,107% (inactive),91%
COc1ccc(/C=C/C(=O)N2CCCC2)cc1OC,81.4% (inactive),88.8%
Cc1c(/C=C/C(=O)Oc2ccc(C#N)cc2)sc2ccccc12,110% (inactive),87.3%
CCCNc1ncnc2onc(-c3ccc(F)cc3)c12,90.2% (inactive),91%
COC(=O)c1ccccc1NC(=O)CSc1ccccn1,93.1% (inactive),93.2%
NC(=O)c1oc2ccccc2c1NC(=O)Cc1ccc(Cl)cc1,89.8% (inactive),77.5%
COCCCn1c(C)cc(C(=O)CSc2ncnc3ccccc23)c1C,136% (inactive),92.1%
CCn1c(CCl)nc2cc(C(=O)O)ccc21,119% (inactive),82.3%
O=S(=O)(NCCC12CC3CC(CC(C3)C1)C2)c1cc(Cl)ccc1Cl,80.5% (inactive),66.9%
COCC(C)NC(=O)Nc1c[nH]c2ccccc12 (stereo unspecified),78.5% (inactive),50.9%
CC1=Nc2c(ccc3cccnc23)C1(C)C,3.05% (active),2.08%
O=S(=O)(Nc1ccc2cn[nH]c2c1)c1ccccc1,105% (inactive),98.5%
COc1ccc(-c2nn(C)c3sc(C(=O)NCCN4CCN(c5ccccc5F)CC4)cc23)cc1OC,82.7% (inactive),76.9%
Cc1ccccc1OCC(=O)Nc1cc(Sc2ccccn2)cc(S(=O)(=O)c2ccccc2)c1,103% (inactive),88.5%
Clc1ccc(C(Cn2ccnc2)OCc2ccsc2Cl)c(Cl)c1 (stereo unspecified),-0.03% (active) and -0.62% (active),0.13% and 0.06%
O=C(O)CCCC(=O)Nc1cc(C(F)(F)F)cc(C(F)(F)F)c1,101% (inactive),71.5%
